Where a name gives a salt, the structure may show the parent alone.
How the values were obtained:
Settings in all cases: incubation time: 27 h, anaerobic, 37 °C;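 for the amine columns active = adjusted P below 0.05 in both replicates with a change the same way and a mean fold change under 0.8 or over 1.25; inactive = the rest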
[1] = system: Clostridium sporogenes DSM 1664; test: growth (OD595) fold change vs plate DMSO controls (fold change (ratio)); higher = more growth
Summary of the method: (§1)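 Shaken 96-well cultures in mGAM, grown anaerobically for 27 h at 37 °C, were read at 595 nm. OD came from blank-subtracted readings, corrected for background with 20 µM compound solutions in water and scaled by a calibration factor of 5. Growth is the fold change versus the plate's median DMSO control. Values average 2 biological replicates, and any fold change above 1.5 is NA.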

Escherichia coli IAI1 [2] = test: as above
Summary of the method: as §1

[3] = system: Klebsiella aerogenes DSM 30053; test: as above
Summary of the method: as §1

[4] = system: Klebsiella aerogenes DSM 30053; test: fold change of Histamine concentration vs plate DMSO controls (fold change (ratio)); higher = more amine produced, active = hit call of the paper (significant change in both replicates, either direction)
Summary of the method: (§2)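 Amine values are fold changes relative to DMSO-only wells on the same plate. They derive from 27 h, 37 °C anaerobic mGAM cultures of four gut bacterial strains in 80 µL wells, dosed at 20 µM final, or 50 µM final for sweeteners. Extraction of the whole culture, LC–triple-quadrupole MS in dynamic MRM mode, external calibration curves and within-batch drift correction were used, with 2 biological replicates averaged.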

[5] = system: Clostridium sporogenes DSM 1664; test: fold change of Tryptamine concentration vs plate DMSO controls (fold change (ratio)); higher = more amine produced, active = hit call of the paper (significant change in both replicates, either direction)
Summary of the method: as §2

[6] = system: Ruminococcus gnavus DSM 108212; test: as above
Summary of the method: as §2

Escherichia coli IAI1 [7] = test: fold change of Putrescine concentration vs plate DMSO controls (fold change (ratio)); higher = more amine produced, active = hit call of the paper (significant change in both replicates, either direction)
Summary of the method: as §2

[8] = system: Klebsiella aerogenes DSM 30053; test: as above
Summary of the method: as §2

Escherichia coli IAI1 [9] = test: fold change of Cadaverine concentration vs plate DMSO controls (fold change (ratio)); higher = more amine produced, active = hit call of the paper (significant change in both replicates, either direction)
Summary of the method: as §2

[10] = system: Klebsiella aerogenes DSM 30053; test: as above
Summary of the method: as §2

[11] = system: Ruminococcus gnavus DSM 108212; test: fold change of 2-Phenylethylamine concentration vs plate DMSO controls (fold change (ratio)); higher = more amine produced, active = hit call of the paper (significant change in both replicates, either direction)
Summary of the method: as §2

[12] = system: Ruminococcus gnavus DSM 108212; test: growth (OD595) fold change vs plate DMSO controls (fold change (ratio)); higher = more growth
Summary of the method: as §1

Compound	growth [1]	growth (Escherichia coli IAI1 [2])	growth [3]	fold change of Histamine concentration [4]	fold change of Tryptamine concentration [5]	fold change of Tryptamine concentration [6]	fold change of Putrescine concentration (Escherichia coli IAI1 [7])	fold change of Putrescine concentration [8]	fold change of Cadaverine concentration (Escherichia coli IAI1 [9])	fold change of Cadaverine concentration [10]	fold change of 2-Phenylethylamine concentration [11]	growth [12]
CS(=O)(=O)Nc1ccc([N+](=O)[O-])cc1Oc1ccccc1 [Nimesulide] (20 µM)	1.01	0.991	1.03	1.07 (inactive)	0.973 (inactive)	0.972 (inactive)	1.01 (inactive)	1.01 (inactive)	1 (inactive)	0.991 (inactive)	0.905 (inactive)	
CC(C)(O/N=C(\C(=O)N[C@@H]1C(=O)N2C(C(=O)[O-])=C(C[n+]3ccccc3)CS[C@H]12)c1csc(N)n1)C(=O)O [Ceftazidime pentahydrate] (20 µM)	0.781	0.132	0.595	1.18 (inactive)	1.04 (inactive)	0.877 (inactive)	2.08 (active)	0.905 (inactive)	2.09 (active)	1.16 (inactive)	0.865 (inactive)	
C#C[C@]1(O)CC[C@H]2[C@@H]3CCC4=C(CCC(=O)C4)[C@H]3CC[C@@]21C [Norethynodrel] (20 µM)	0.978	1.04	1	1.03 (inactive)	0.936 (inactive)	1.03 (inactive)	1.04 (inactive)	1.03 (inactive)	0.979 (inactive)	1.01 (inactive)	0.989 (inactive)	1.02
CO/N=C(\C(=O)N[C@@H]1C(=O)N2C(C(=O)OC(C)OC(C)=O)=C(COC(N)=O)CS[C@H]12)c1ccco1 (stereo partly specified) [Cefuroxime axetil] (20 µM)	0.673	1.18	1.1	0.905 (inactive)	1.03 (inactive)	0.936 (inactive)	0.933 (inactive)	1.05 (inactive)	1.27 (active)	1.02 (inactive)	0.94 (inactive)	
CC(C)Nc1cccnc1N1CCN(C(=O)c2cc3cc(NS(C)(=O)=O)ccc3[nH]2)CC1 [Delavirdine] (20 µM)	1.03	1.01	0.995	1.04 (inactive)	0.965 (inactive)	1.05 (inactive)	0.984 (inactive)	0.906 (inactive)	1.04 (inactive)	1.05 (inactive)	1.04 (inactive)	0.754
C[C@@]12CC[C@@H]3[C@@](CC[C@H]4[C@@]3(C)CCC[C@@]4(C)C(=O)O)(CC1=O)C2 [Iso-Steviol] (50 µM)	1.08	0.954	1.03	1.02 (inactive)	0.905 (inactive)	1 (inactive)	0.992 (inactive)	1.02 (inactive)	0.963 (inactive)	1.02 (inactive)	0.996 (inactive)	1.09
N[C@@H](C(=O)N[C@@H]1C(=O)N2C(C(=O)O)=C(Cl)CC[C@H]12)c1ccccc1 [Loracarbef] (20 µM)	0	1.15	1.13	0.886 (inactive)	0.0238 (active)	0.345 (active)	1.05 (inactive)	1.04 (inactive)	1.52 (active)	1.05 (inactive)	0.319 (active)	
NC(=O)c1cc[n+](CC2=C(C(=O)[O-])N3C(=O)[C@@H](NC(=O)[C@@H](c4ccccc4)S(=O)(=O)O)[C@H]3SC2)cc1 [Cefsulodin sodium salt] (20 µM)	0.613	0.995	1.02	1 (inactive)	0.876 (inactive)	0.796 (active)	0.97 (inactive)	1.01 (inactive)	1.07 (inactive)	1 (inactive)	0.886 (inactive)	
COc1cc2nc(N3CCN(C(=O)c4ccco4)CC3)nc(N)c2cc1OC [Prazosin hydrochloride] (20 µM)		1.09	0.998	1.01 (inactive)		0.924 (inactive)	1.16 (inactive)	1.02 (inactive)	0.968 (inactive)	1 (inactive)	0.939 (inactive)	0.986
Cc1noc(NS(=O)(=O)c2ccc(N)cc2)c1C [Sulfisoxazole] (20 µM)		1.03	1.02	1.07 (inactive)		1.01 (inactive)	1.03 (inactive)	1.02 (inactive)	1.04 (inactive)	1.01 (inactive)	1 (inactive)	1.13
CC(=O)Nc1ccc(O)cc1 [Acetaminophen] (20 µM)		0.986	0.999	0.998 (inactive)			1.01 (inactive)	1 (inactive)	0.976 (inactive)	0.993 (inactive)	1.12 (inactive)	0.921
CC(C)/N=c1\cc2n(-c3ccc(Cl)cc3)c3ccccc3nc-2cc1Nc1ccc(Cl)cc1 [Clofazimine] (20 µM)	0.239	1.03	1.04	0.999 (inactive)	0.0321 (active)	0.637 (active)	1.04 (inactive)	1.04 (inactive)	1 (inactive)	1.03 (inactive)	0.727 (active)	

Source: the supplement of paper PMC12494721
